The source of these data is PubChem BioAssay.

Assay [1] in a line: inhibitors of TNFa-induced NFkB p65 translocation, primary screen, imaging, HUVEC, MLSMR starter and 10KST1 sets (AID 438;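 active = inhibition above 20% together with a positive visual image hit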;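 note: compound added about 3h40 before a 20 min TNFalpha stimulation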;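 for inhibition: signal is the nuclear over cytoplasmic p65 intensity ratio per well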). As to conditions: HUVEC TNFa-induced p65 nuclear translocation; cell count: measured here: nuclei count (cytotoxicity indicator), at 2.08 µM; inhibition: at 2 µM, stronger effect = higher value, 0% TNFa-plus-vehicle, 100% no-TNFa wells.
Assay [2] can be described thus: reduction of polyQ htt aggregates in cells – imaging, exon1htt(103Q)mCFP cells, high-content imaging, primary screen (AID 483;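 active = visual image review flags a hit and inhibition of aggregation exceeds 20%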;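 note: compound exposure lasted 3 days before fixation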;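 for nuclei count: percent of the per-plate median nuclei count of sample wells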). Particulars: exon1htt(103Q)mCFP cell line, aggregate imaging, at 2 µM; inhibition of aggregation: stronger effect = higher value; nuclei count: measured here: cell count, toxicity.
Assay [3] in a line: endothelial E-selectin expression blockers – imaging, HUVEC, immunofluorescence, MLSMR starter and 10KST1 sets, primary screen (AID 487;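 active = visually confirmed hit in the image check and inhibition above 20%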;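 for inhibition: signal is fraction of cell area covered by stained E-selectin grains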;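 for nuclei count: 100% = median nuclei count of all wells on the same plate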). As to conditions: HUVEC TNFalpha-induced E-selectin immunofluorescence imaging, at 2 µM; inhibition: stronger effect = higher value; nuclei count: measured here: cell number, toxicity.
In assay [4] the target is Voltage-gated potassium channel subunit beta-2 (Rattus norvegicus) (UniProt P62483). Briefly: inhibitors of rat Kvbeta2 reductase activity – biochemical, NADPH fluorescence, primary screen (AID 622;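 active = fluorescence slope higher than the sample average by over 3 SD, cut at about -0.22 in these data, passing the limit was not always enough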;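 note: slope of raw intensity against log time taken from 70 to 1610 s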). Particulars: recombinant KvBeta, 4-cyanobenzaldehyde reduction, at 10 µM, stronger effect = higher value.
Voltage-gated potassium channel subunit beta-2 (Rattus norvegicus), sequence (P62483 whole entry, looked up): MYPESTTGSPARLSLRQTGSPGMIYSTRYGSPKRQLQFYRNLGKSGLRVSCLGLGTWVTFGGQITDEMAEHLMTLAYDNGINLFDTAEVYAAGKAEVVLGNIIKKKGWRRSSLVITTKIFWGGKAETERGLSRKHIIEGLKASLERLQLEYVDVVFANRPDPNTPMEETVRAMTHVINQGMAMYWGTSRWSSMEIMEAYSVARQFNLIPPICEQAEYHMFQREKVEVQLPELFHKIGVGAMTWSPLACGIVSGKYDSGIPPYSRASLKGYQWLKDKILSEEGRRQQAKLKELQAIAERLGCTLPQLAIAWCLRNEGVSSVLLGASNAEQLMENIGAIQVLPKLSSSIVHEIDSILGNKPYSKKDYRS
For assay [5] the target is unchanged. The assay can be described thus: enhancers of rat Kvbeta2 NADPH turnover – biochemical, NADPH fluorescence, primary screen (AID 623;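 active = NADPH fluorescence slope more negative than the mean of all samples by about 3 SD, 99.7% confidence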;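 note: fluorescence intensity change per second fitted from 20 to 320 s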). As to conditions: Recombinant KvBeta, NADPH fluorescence decrease slope, 10 min; at 10 µM; stronger effect = lower value.
Assay [6] has as its target Alpha-2C adrenergic receptor (Homo sapiens) (UniProt P18825). Briefly: compounds altering alpha2C-coupled GIRK flux – cell-based, HEK293 alpha2C/GIRK1/2, thallium flux, primary screen (AID 624;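 active = fluorescence slope after compound addition differing from the mean of all screened samples at 99.7% confidence, in either direction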;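 note: slope of fluorescence ratio to pre-addition baseline per second over 15 to 24 s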). Particulars: thallium flux BTC fluorescence, at 10 µM, actives lie on both sides.
A short description of assay [7]: blockers of RIG-like receptor reporter activation – cell-based, Sendai virus stimulus, luciferase, 10K MLSCN set, TLR/RLR signaling modifier project, primary screen (AID 602276;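 active = inhibition at or above 50% at 10 µM; inactive = inhibition below 50%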;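 note: firefly luciferase from ISG56 promoter only with Renilla not read in this screen; 0% = Sendai virus plus DMSO and 100% = medium plus DMSO without virus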). As to conditions: HEK293 RL24 IRF3 luciferase reporter, at 10 µM, stronger effect = higher value. On the technique in general: In a reporter assay the amount or activity of a reporter protein is the signal.

The nature of assay [8]: TLR3 IRF3 reporter activation blockers – cell-based, poly I:C stimulus, luciferase, 10K MLSCN set, primary screen (AID 602277). Particulars: HEK293-TLR3 RL24 IRF3 luciferase reporter, at 10 µM, stronger effect = higher value.

Calls of active or inactive are those of the source.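 Rule for the calls, unless noted: active = inhibition of the reporter signal at or above 50%; inactive = inhibition below 50%.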

Alpha-2C adrenergic receptor (Homo sapiens), sequence (P18825 whole entry, looked up): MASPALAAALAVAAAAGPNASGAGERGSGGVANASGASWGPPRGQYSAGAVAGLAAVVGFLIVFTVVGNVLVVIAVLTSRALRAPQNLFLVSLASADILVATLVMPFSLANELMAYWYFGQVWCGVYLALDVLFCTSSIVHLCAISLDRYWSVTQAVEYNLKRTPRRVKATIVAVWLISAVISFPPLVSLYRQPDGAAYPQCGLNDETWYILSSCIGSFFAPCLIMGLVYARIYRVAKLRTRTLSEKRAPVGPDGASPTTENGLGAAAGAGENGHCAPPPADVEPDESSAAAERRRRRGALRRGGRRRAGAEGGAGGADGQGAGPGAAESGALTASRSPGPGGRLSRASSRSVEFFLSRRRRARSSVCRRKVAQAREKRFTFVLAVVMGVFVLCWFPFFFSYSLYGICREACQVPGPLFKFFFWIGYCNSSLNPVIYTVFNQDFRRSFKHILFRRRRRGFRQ

In the case of `COc1ccc(-c2nnc(-c3ccc(N)cc3)o2)cc1`, the cell count in assay [1] was 332. In addition, the inhibition was 5.5% (inactive) in assay [1], -145% (inactive) in assay [3], -34.1% (inactive) in assay [7] and -82.2% (inactive) in assay [8]. The inhibition of aggregation in assay [2] is 9.6% (inactive). Further, the nuclei count in assay [2] was found to be 111%; in assay [3], 124%. Further, the fluorescence slope in assay [4] was -0.0553 (active). The NADPH fluorescence slope in assay [5] was -2.2e-05 (inactive). Besides, the slope in assay [6] is 0.00409 (inactive).
As to `COc1ccc(-c2noc(CCCC(=O)O)n2)cc1`, the cell count in assay [1] was found to be 696. Besides, the inhibition in assay [1] is -7.8% (inactive); in assay [3] it was -54.3% (inactive); in assay [7] it was 35% (inactive); in assay [8], 86.3% (active). Further, the inhibition of aggregation in assay [2] was -3.1% (inactive). In addition, the nuclei count is 125% in assay [2] and 107% in assay [3]. Also, the fluorescence slope in assay [4] is -0.341 (inactive). Also, the NADPH fluorescence slope in assay [5] is 1.2e-05 (inactive). The slope in assay [6] is 0.00595 (inactive).
For the molecule `Cc1nn(-c2ccc(F)cc2)c2sc(C(=O)O)cc12`, in assay [1], the cell count turned out to be 354. In addition, the inhibition in assay [1] was 4.7% (inactive); in assay [3], -87.2% (inactive); in assay [7] it was 13.2% (inactive); in assay [8] it was 24% (inactive). Also, the inhibition of aggregation in assay [2] was 3.7% (inactive). For the same molecule, the nuclei count was 86.9% in assay [2] and 117% in assay [3]. Further, the fluorescence slope in assay [4] was -0.447 (inactive). In addition, the NADPH fluorescence slope in assay [5] was -0.00011 (inactive). For the same molecule, the slope in assay [6] was 0.00627 (inactive).
Take `CCOc1ccc(C(C)=O)cc1COc1ccc(-n2cnnn2)cc1`: the cell count in assay [1] worked out at 407. Besides, the inhibition in assay [1] is -8.7% (inactive); in assay [3], 25.1% (inactive); in assay [7], 1.13% (inactive); in assay [8], -2.41% (inactive). Moreover, in assay [2], the inhibition of aggregation is 18.3% (inactive). The nuclei count in assay [2] came out at 80.8%; in assay [3], 132%. For the same molecule, the fluorescence slope in assay [4] is -0.617 (inactive). In assay [5], the NADPH fluorescence slope was -6.6e-05 (inactive). Besides, in assay [6], the slope was 0.00398 (inactive).
On to `C=CCn1c(COc2ccccc2)nnc1SCC(=O)C(C)(C)C`, for which the cell count in assay [1] came to 733. The inhibition in assay [1] is 0.9% (inactive); in assay [3], 7.8% (inactive); in assay [7], 3.19% (inactive); in assay [8], 22.7% (inactive). Further, the inhibition of aggregation in assay [2] was -8.3% (inactive). Besides, the nuclei count in assay [2] stood at 102%; in assay [3], 98.4%. For the same molecule, the fluorescence slope in assay [4] is -0.449 (inactive). For the same molecule, the NADPH fluorescence slope in assay [5] was -3.9e-05 (inactive). For the same molecule, the slope in assay [6] was 0.00312 (inactive).
Consider `COc1ccc(CNc2oc(-c3ccccc3)nc2C#N)cc1`, for which the cell count in assay [1] was found to be 458. Also, the inhibition was 5% (inactive) in assay [1], -19.4% (inactive) in assay [3], -29.8% (inactive) in assay [7] and -35.1% (inactive) in assay [8]. Also, the inhibition of aggregation in assay [2] is -12.2% (inactive). Moreover, the nuclei count turned out to be 99.5% in assay [2] and 67.2% in assay [3]. The fluorescence slope in assay [4] is -0.523 (inactive). Further, the NADPH fluorescence slope in assay [5] was 2.8e-05 (inactive). The slope in assay [6] was 0.00683 (inactive).
`Nc1nc(SCc2ccc(Cl)cc2Cl)n[nH]1`: the cell count in assay [1] was 352. For the same molecule, the inhibition in assay [1] is -1.7% (inactive); in assay [3], -161% (inactive); in assay [7], -12% (inactive); in assay [8] it was -30.1% (inactive). Also, the inhibition of aggregation in assay [2] is -21.4% (inactive). For the same molecule, the figures for the nuclei count in assay [2] and in assay [3] were 97.6% and 124%, respectively. The fluorescence slope in assay [4] was -0.387 (inactive). Besides, the NADPH fluorescence slope in assay [5] was -4.5e-05 (inactive). In assay [6], the slope was 0.00474 (inactive).
`C/C=C/CSc1nc2c(c(=O)[nH]c(=O)n2C)n1Cc1ccc(C)cc1`: the cell count in assay [1] was 693. Moreover, the inhibition was -6.9% (inactive) in assay [1], -43.7% (inactive) in assay [3], -3.97% (inactive) in assay [7] and 18.2% (inactive) in assay [8]. In addition, the inhibition of aggregation in assay [2] is -5% (inactive). Further, the nuclei count in assay [2] amounted to 116%; in assay [3], 112%. In assay [4], the fluorescence slope was -0.542 (inactive). In addition, in assay [5], the NADPH fluorescence slope is -3.9e-05 (inactive). Moreover, the slope in assay [6] was 0.0074 (inactive).
For the molecule `CCOC(=O)c1cn(CC)c2cc(N3CCOCC3)c(F)cc2c1=O`, the cell count in assay [1] amounted to 249. In addition, the inhibition in assay [1] was -5.5% (inactive); in assay [3] it was -45.9% (inactive); in assay [7], 3.57% (inactive); in assay [8], 10.9% (inactive). Moreover, the inhibition of aggregation in assay [2] is 4.6% (inactive). The nuclei count in assay [2] came to 72.9%; in assay [3], 114%. The fluorescence slope in assay [4] was -0.592 (inactive). Moreover, the NADPH fluorescence slope in assay [5] is -1e-05 (inactive). Besides, in assay [6], the slope is 0.00553 (inactive).
Regarding `CCOC(=O)Nc1nnc(-c2ccccc2OC)s1`, the cell count in assay [1] was determined as 613. The inhibition is -2.7% (inactive) in assay [1], 10.1% (inactive) in assay [3], -20.9% (inactive) in assay [7] and -24.1% (inactive) in assay [8]. Further, in assay [2], the inhibition of aggregation is -8.8% (inactive). Besides, the results for the nuclei count in assay [2] and in assay [3] were 108% and 102%, respectively. For the same molecule, the fluorescence slope in assay [4] is -0.514 (inactive). Besides, the NADPH fluorescence slope in assay [5] is 1.1e-05 (inactive). For the same molecule, in assay [6], the slope was 0.00542 (inactive).
`COc1cccc2cc(C(=O)C3=C(O)C(=O)N(CCCN4CCOCC4)C3c3ccncc3)oc12` (centres undefined): the cell count in assay [1] worked out at 463. Also, the inhibition in assay [1] was 0.9% (inactive); in assay [3], -14.9% (inactive); in assay [7], -11.8% (inactive); in assay [8], 10.6% (inactive). The inhibition of aggregation in assay [2] was -8.5% (inactive). Also, the nuclei count in assay [2] worked out at 103%; in assay [3], 120%. Also, the fluorescence slope in assay [4] is -0.478 (inactive). Further, the NADPH fluorescence slope in assay [5] was -7.1e-05 (inactive). The slope in assay [6] was 0.00372 (inactive).
As for `Cc1ccc(C(C(=O)NC2CCCCC2)N2CCOCC2)cc1` (centres undefined), the cell count in assay [1] was determined as 674. Besides, the inhibition in assay [1] is -5.2% (inactive); in assay [3] it was -41.7% (inactive); in assay [7], -0.432% (inactive); in assay [8], 15.1% (inactive). Also, the inhibition of aggregation in assay [2] was -13% (inactive). In addition, the nuclei count in assay [2] was determined as 114%; in assay [3], 125%. Besides, the fluorescence slope in assay [4] is -0.468 (inactive). In assay [5], the NADPH fluorescence slope is -0.000297 (inactive). In addition, the slope in assay [6] is 0.00526 (inactive).
For `CC(=O)c1sc(NC(=O)C2COc3ccccc3O2)nc1C` (centres undefined), the cell count in assay [1] turned out to be 604. The inhibition in assay [1] was -0.3% (inactive); in assay [3], 19.7% (inactive); in assay [7], 15.8% (inactive); in assay [8] it was -48.7% (inactive). For the same molecule, the inhibition of aggregation in assay [2] was 24.9% (inactive). Moreover, the nuclei count amounted to 87.8% in assay [2] and 104% in assay [3]. Also, the fluorescence slope in assay [4] is -0.586 (inactive). Besides, in assay [5], the NADPH fluorescence slope is -2.4e-05 (inactive). In addition, the slope in assay [6] is 0.00774 (inactive).
For `CN(c1ccccc1C(=O)N1CCN(c2cccc(Cl)c2)CC1)S(C)(=O)=O`, the cell count in assay [1] was 313. Besides, the inhibition was -1.9% (inactive) in assay [1], 18.2% (inactive) in assay [3], 6.88% (inactive) in assay [7] and 8.69% (inactive) in assay [8]. Moreover, the inhibition of aggregation in assay [2] is 3.7% (inactive). The results for the nuclei count in assay [2] and in assay [3] were 101% and 120%, respectively. Further, the fluorescence slope in assay [4] was -0.432 (inactive). Besides, the NADPH fluorescence slope in assay [5] was -2.5e-05 (inactive). In assay [6], the slope is 0.0047 (inactive).

In general, inhibition refers to the relative decrease from the control value, in per cent.
